Test results from ChEMBL document CHEMBL1961873, “Compounds: GSK PKIS; Assays: Nanosyn kinase panel” (2012).

Key:
[1] = molecular target: Sphingosine kinase 1 (Homo sapiens) (UniProt Q9NYA1); details: at 1 µM;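 also: mean SPHK1 inhibition value reported from the GSK PKIS kinase panel screen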
[2] = molecular target: T1, Sphingosine kinase 2 (Homo sapiens) (UniProt Q9NRA0); details: at 0.1 µM
T1 sequence (whole entry): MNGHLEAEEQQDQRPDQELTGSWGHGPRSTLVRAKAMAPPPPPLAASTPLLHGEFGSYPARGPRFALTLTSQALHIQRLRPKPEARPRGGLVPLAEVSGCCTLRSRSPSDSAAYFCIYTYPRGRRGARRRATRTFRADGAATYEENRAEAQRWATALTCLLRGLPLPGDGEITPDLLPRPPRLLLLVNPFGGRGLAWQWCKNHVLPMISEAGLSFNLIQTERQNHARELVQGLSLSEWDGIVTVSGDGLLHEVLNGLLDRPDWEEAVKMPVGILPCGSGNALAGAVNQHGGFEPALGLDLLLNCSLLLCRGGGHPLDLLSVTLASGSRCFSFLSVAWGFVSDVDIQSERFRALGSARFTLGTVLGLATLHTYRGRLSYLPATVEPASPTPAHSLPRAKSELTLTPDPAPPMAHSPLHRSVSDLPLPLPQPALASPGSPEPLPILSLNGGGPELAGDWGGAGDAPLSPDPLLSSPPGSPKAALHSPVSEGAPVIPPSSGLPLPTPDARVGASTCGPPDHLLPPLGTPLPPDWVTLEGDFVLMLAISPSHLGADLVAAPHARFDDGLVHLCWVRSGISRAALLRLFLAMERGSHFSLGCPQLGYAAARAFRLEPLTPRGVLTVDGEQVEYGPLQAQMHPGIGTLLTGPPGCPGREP

[3] = molecular target: T1, Sphingosine kinase 2 (Homo sapiens); details: at 1 µM
[4] = molecular target: Casein kinase II subunit alpha (Homo sapiens) (UniProt P68400); details: at 0.1 µM
Sequence of Casein kinase II subunit alpha (Homo sapiens) (P68400 whole entry, looked up): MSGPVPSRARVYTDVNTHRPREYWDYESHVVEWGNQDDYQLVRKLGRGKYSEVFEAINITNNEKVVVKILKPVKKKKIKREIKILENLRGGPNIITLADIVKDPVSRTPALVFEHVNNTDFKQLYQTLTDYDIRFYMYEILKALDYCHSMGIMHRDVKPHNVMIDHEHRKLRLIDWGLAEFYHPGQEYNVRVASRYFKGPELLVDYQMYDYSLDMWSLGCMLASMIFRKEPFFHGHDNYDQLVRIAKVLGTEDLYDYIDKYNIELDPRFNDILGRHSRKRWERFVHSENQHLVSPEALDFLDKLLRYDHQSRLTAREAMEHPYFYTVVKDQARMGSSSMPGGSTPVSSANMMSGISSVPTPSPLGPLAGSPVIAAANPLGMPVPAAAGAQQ

[5] = molecular target: Casein kinase II subunit alpha (Homo sapiens) (UniProt P68400); details: at 1 µM
[6] = molecular target: T2, Inhibitor of nuclear factor kappa-B kinase subunit alpha (Homo sapiens) (UniProt O15111); details: at 0.1 µM
T2 sequence (whole entry): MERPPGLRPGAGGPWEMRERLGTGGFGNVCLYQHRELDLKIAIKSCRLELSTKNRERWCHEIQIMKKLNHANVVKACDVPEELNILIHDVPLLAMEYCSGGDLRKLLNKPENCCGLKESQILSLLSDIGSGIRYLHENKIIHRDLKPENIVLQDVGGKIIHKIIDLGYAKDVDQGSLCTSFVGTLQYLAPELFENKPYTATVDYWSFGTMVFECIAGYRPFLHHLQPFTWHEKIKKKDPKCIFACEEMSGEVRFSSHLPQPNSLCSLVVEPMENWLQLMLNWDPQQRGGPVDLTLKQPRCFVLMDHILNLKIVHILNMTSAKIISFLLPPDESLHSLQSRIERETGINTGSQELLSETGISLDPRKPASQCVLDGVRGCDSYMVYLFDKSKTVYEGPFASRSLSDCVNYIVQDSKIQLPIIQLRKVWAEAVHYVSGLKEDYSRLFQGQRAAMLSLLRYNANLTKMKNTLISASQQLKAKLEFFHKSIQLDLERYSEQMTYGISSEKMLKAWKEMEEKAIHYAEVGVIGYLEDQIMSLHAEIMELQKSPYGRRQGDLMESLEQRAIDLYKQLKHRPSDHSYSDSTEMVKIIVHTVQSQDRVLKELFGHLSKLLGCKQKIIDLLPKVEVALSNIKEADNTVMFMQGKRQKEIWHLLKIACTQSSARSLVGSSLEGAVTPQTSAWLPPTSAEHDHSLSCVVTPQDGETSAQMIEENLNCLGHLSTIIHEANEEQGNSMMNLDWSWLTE

[7] = molecular target: T2, Inhibitor of nuclear factor kappa-B kinase subunit alpha (Homo sapiens); details: at 1 µM
[8] = molecular target: T3, Inhibitor of nuclear factor kappa-B kinase subunit beta (Homo sapiens) (UniProt O14920); details: at 0.1 µM
T3 sequence (whole entry): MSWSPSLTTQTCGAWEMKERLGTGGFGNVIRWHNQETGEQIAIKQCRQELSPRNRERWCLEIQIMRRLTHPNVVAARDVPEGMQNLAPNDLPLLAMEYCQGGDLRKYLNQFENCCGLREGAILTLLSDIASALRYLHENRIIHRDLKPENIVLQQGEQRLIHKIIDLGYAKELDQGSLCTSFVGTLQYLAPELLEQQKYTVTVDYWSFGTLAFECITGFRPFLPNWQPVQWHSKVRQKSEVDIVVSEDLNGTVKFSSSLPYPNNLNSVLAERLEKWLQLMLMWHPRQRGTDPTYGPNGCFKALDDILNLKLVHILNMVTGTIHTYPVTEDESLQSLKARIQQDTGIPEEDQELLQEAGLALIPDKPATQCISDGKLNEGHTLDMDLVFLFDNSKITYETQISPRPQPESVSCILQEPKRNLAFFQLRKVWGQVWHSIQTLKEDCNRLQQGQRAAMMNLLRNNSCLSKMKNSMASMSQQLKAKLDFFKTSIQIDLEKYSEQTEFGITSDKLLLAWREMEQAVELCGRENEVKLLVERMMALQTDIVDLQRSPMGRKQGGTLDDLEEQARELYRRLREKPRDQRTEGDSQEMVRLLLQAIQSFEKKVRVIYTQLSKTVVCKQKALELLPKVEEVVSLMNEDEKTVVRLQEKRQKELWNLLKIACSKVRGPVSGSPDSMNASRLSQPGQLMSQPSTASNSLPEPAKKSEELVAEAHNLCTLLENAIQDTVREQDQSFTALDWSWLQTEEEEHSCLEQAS

[9] = molecular target: T3, Inhibitor of nuclear factor kappa-B kinase subunit beta (Homo sapiens); details: at 1 µM
[10] = molecular target: T4, Inhibitor of nuclear factor kappa-B kinase subunit epsilon (Homo sapiens) (UniProt Q14164); details: at 0.1 µM
T4 sequence (whole entry): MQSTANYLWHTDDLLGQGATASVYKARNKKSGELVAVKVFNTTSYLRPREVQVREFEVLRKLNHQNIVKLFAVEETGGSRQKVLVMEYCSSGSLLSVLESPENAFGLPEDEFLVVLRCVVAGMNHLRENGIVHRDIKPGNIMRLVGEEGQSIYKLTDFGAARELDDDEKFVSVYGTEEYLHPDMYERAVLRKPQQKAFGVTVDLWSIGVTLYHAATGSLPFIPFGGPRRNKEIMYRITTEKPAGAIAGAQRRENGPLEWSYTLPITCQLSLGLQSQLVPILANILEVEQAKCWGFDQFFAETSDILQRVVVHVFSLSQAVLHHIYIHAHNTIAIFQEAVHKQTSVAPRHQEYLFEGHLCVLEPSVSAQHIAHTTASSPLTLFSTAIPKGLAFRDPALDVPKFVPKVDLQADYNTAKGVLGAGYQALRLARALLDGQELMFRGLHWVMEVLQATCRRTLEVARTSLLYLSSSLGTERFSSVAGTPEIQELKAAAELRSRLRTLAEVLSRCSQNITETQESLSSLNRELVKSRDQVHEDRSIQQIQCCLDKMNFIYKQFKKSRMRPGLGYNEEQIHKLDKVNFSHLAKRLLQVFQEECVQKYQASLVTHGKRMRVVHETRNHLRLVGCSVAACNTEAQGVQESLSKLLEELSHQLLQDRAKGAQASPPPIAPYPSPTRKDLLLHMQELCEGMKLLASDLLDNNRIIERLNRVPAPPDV

[11] = molecular target: T4, Inhibitor of nuclear factor kappa-B kinase subunit epsilon (Homo sapiens); details: at 1 µM
[12] = molecular target: T5, Serine/threonine-protein kinase Nek1 (Homo sapiens) (UniProt Q96PY6); details: at 0.1 µM
T5 sequence (whole entry): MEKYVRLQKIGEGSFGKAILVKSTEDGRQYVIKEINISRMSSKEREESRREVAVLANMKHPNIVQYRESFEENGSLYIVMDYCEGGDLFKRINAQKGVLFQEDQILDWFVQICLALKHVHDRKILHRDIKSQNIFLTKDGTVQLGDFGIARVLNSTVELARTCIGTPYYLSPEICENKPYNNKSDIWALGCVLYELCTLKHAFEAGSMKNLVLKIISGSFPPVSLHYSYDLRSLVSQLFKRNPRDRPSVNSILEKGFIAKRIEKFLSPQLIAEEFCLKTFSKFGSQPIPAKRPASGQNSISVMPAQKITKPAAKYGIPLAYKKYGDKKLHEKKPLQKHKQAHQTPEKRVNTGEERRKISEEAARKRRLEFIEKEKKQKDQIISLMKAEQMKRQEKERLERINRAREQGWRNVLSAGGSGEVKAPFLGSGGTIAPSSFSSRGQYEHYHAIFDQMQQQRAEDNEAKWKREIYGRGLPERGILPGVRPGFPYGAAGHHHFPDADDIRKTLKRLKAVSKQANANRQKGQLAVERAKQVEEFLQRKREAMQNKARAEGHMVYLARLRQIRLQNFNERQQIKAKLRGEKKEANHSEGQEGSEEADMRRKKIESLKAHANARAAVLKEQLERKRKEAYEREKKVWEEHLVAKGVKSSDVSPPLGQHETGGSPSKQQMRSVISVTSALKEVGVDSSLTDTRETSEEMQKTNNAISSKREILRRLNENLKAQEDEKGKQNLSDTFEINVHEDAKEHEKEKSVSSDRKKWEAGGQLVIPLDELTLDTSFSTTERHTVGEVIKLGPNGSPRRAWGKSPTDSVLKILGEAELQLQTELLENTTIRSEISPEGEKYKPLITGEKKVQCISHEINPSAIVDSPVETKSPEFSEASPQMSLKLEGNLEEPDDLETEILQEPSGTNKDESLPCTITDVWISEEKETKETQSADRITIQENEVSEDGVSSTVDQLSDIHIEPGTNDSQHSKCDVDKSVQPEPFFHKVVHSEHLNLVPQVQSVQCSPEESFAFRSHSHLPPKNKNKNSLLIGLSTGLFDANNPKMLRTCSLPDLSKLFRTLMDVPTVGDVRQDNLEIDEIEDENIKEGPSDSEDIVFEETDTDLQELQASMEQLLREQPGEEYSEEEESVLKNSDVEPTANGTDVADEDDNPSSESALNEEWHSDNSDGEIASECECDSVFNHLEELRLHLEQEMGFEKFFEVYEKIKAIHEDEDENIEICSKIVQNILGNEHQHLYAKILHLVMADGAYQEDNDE

[13] = molecular target: T5, Serine/threonine-protein kinase Nek1 (Homo sapiens); details: at 1 µM
[14] = molecular target: T6, Serine/threonine-protein kinase Nek2 (Homo sapiens) (UniProt P51955); details: at 0.1 µM
T6 sequence (whole entry): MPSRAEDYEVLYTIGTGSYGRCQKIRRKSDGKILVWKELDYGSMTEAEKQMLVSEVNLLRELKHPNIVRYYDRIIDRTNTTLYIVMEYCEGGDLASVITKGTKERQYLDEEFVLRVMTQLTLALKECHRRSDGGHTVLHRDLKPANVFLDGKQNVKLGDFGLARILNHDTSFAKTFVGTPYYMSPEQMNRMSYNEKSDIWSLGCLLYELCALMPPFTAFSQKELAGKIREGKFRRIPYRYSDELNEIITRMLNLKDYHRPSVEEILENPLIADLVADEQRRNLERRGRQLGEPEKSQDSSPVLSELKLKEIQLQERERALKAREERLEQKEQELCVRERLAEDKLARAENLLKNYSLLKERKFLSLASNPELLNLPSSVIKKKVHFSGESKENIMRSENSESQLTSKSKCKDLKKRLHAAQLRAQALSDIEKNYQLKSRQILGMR

[15] = molecular target: T6, Serine/threonine-protein kinase Nek2 (Homo sapiens); details: at 1 µM
[16] = molecular target: Serine/threonine-protein kinase Nek6 (Homo sapiens) (UniProt Q9HC98); details: at 0.1 µM
Sequence of Serine/threonine-protein kinase Nek6 (Homo sapiens) (Q9HC98 whole entry): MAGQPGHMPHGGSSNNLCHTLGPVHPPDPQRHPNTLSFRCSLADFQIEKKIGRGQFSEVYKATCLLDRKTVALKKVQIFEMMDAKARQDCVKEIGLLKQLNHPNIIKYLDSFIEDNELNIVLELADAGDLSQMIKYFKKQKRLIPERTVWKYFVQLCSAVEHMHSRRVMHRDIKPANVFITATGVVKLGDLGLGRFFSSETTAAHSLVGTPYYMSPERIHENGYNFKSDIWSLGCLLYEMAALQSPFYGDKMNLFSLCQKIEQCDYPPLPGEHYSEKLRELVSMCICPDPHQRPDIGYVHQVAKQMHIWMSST

[17] = molecular target: Serine/threonine-protein kinase Nek6 (Homo sapiens) (UniProt Q9HC98); details: at 1 µM
[18] = molecular target: Serine/threonine-protein kinase Nek7 (Homo sapiens) (UniProt Q8TDX7); details: at 0.1 µM
Sequence of Serine/threonine-protein kinase Nek7 (Homo sapiens) (Q8TDX7 whole entry, looked up): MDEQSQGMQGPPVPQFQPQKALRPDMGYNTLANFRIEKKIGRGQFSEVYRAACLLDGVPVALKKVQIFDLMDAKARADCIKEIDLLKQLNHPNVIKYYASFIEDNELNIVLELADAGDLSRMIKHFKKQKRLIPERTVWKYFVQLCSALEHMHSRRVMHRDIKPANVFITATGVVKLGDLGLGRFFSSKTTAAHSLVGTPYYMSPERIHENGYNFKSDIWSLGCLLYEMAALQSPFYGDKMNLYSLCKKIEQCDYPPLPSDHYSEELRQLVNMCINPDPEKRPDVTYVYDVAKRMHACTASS

[19] = molecular target: Serine/threonine-protein kinase Nek7 (Homo sapiens) (UniProt Q8TDX7); details: at 1 µM
[20] = molecular target: T7, Serine/threonine-protein kinase Nek9 (Homo sapiens) (UniProt Q8TD19); details: at 0.1 µM;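 also: reported value is the mean percent inhibition of NEK9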
T7 sequence (whole entry): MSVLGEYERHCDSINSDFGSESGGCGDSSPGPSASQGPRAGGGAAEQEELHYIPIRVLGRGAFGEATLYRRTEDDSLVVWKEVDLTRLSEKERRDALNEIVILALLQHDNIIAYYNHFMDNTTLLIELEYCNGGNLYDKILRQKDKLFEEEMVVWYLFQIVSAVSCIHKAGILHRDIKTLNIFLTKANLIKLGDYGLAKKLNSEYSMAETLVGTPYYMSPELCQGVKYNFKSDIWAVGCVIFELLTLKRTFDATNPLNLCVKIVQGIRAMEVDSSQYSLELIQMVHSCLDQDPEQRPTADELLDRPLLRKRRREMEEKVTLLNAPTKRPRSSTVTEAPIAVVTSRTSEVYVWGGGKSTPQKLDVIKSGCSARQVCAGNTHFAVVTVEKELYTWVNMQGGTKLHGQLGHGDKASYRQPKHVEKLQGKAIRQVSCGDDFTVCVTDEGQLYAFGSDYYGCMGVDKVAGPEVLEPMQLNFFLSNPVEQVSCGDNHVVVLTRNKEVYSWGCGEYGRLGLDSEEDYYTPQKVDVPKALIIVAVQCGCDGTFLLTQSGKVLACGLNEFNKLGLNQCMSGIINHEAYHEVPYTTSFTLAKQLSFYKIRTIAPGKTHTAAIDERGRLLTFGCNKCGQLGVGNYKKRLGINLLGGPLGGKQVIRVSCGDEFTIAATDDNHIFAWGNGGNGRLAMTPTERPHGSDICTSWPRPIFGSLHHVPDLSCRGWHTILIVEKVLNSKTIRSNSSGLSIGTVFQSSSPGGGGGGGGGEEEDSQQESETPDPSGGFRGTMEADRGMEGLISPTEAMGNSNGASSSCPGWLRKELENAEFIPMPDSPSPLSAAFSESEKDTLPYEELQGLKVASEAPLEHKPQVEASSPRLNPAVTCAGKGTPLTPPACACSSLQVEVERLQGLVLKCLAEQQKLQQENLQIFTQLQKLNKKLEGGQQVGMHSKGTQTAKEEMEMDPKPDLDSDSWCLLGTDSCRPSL

Sequence of Sphingosine kinase 1 (Homo sapiens) (Q9NYA1 whole entry): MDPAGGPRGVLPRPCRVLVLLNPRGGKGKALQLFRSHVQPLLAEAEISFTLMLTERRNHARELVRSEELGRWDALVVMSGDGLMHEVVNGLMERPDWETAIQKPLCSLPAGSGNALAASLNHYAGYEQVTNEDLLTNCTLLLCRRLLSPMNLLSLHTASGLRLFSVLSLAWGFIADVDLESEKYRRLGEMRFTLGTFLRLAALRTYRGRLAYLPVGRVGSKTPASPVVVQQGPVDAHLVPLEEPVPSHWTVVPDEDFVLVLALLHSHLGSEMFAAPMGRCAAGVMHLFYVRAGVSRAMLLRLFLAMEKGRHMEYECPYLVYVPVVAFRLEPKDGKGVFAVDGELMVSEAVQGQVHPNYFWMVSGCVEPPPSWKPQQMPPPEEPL

Compound: COc1cccc(Nc2nccc(-c3cnn4ncccc34)n2)c1
- inhibition [1]: -2.02%
- inhibition [2]: 0.58%
- inhibition [3]: -1.48%
- inhibition [4]: 8.12%
- inhibition [5]: 40.9%
- inhibition [6]: 11.6%
- inhibition [7]: 53.6%
- inhibition [8]: 5.19%
- inhibition [9]: 27.1%
- inhibition [10]: 3.06%
- inhibition [11]: 18.1%
- inhibition [12]: 3.3%
- inhibition [13]: 18.3%
- inhibition [14]: 4.5%
- inhibition [15]: 5.64%
- inhibition [16]: 3.79%
- inhibition [17]: 1.04%
- inhibition [18]: -0.48%
- inhibition [19]: 4.19%
- inhibition [20]: 10.7%
